Inconclusive results are not listed. Calls of active or inactive are those of the source. Rule for the calls: active = hit-call score of the fitted dose curve at least 0.9, where 1 is the maximum; inconclusive = response in the unintended direction; inactive = score below 0.9.
Experiments:
[1] = TOX21_p53_BLA_p2_viability: Viability Assessment in the Tox21 HCT-116 p53 Agonism Beta-lactamase Assay, Phase 2 (AID 2283591);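 note: compound exposure lasted 16 h at 37 °C; actives lower the ATP signal meaning cytotoxicity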
In short: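 HCT-116 p53-bla cells (4000/well) rested 5 h at 37C, then received compounds in DMSO (217-fold dilution) for 16 h at 37C, 5% CO2. After the CCF4 read, CellTiter-Glo was added; ATP luminescence was read after 30 min at room temperature.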

[2] = target: Cellular tumor antigen p53 (Homo sapiens) (UniProt P04637); assay: TOX21_p53_BLA_p3_ratio: Tox21 HCT-116 p53 Agonism Beta-lactamase Assay, Ratio, Phase 3 (AID 2283596)
Chain of Cellular tumor antigen p53 (Homo sapiens) (P04637 whole entry, looked up): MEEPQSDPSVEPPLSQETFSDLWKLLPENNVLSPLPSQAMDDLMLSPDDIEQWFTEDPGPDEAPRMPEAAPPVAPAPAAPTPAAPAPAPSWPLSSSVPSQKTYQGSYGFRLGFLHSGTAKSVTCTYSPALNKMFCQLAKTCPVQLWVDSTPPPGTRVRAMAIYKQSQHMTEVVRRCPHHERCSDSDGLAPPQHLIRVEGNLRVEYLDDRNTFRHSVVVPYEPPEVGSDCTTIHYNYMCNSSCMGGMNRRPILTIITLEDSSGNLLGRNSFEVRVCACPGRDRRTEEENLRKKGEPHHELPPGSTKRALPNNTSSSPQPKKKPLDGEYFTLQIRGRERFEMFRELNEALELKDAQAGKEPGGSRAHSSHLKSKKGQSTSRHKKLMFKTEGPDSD
In short: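 HCT116 p53-bla cells (4000/well) given compound in DMSO (217-fold dilution) after 5 h, incubated 16 h at 37C. CCF4-AM substrate 2 h at room temperature; 460/530 nm emission ratio, gain fitted against DMSO.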

[3] = TOX21_p53_BLA_p4_viability: Viability Assessment in the Tox21 HCT-116 p53 Agonism Beta-lactamase Assay, Phase 4 (AID 2283597);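 note: hits lower the luminescence signal meaning cytotoxicity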
In short: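 Luminescent ATP readout (CellTiter-Glo, 30 min, room temperature) in the same wells as the p53 bla ratio. HCT116 cells were treated for 16 h at 37C with DMSO-dissolved compounds.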

[4] = target: Cellular tumor antigen p53 (Homo sapiens) (UniProt P04637); assay: TOX21_p53_BLA_p5_ratio: Tox21 HCT-116 p53 Agonism Beta-lactamase Assay, Ratio, Phase 5 (AID 2283599)
In short: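 HCT-116 cells carrying a p53-inducible beta-lactamase reporter were seeded at 4000 cells/well and dosed after 5 h with compound in DMSO (217-fold dilution). After 16 h at 37C, CCF4-AM substrate was added for 2 h, and the 460/530 nm emission ratio was scored as gain-of-signal versus DMSO.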

[5] = TOX21_p53_BLA_p5_viability: Viability Assessment in the Tox21 HCT-116 p53 Agonism Beta-lactamase Assay, Phase 5 (AID 2283600)
In short: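 Seeded cells (4000/well) settle 5 h before compound addition. Plates then incubate 16 h at 37C, receive FRET substrate for 2 h, and finally CellTiter-Glo, with luminescence measured after a 30 min room-temperature incubation.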

[6] = target: Cellular tumor antigen p53 (Homo sapiens) (UniProt P04637); assay: TOX21_p53_BLA_p4_ratio: Tox21 HCT-116 p53 Agonism Beta-lactamase Assay, Ratio, Phase 4 (AID 2283601)
In short: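 HCT116 cells carrying an inducible beta-lactamase reporter were plated at 4000 cells/well, rested 5 h, then exposed to compounds in DMSO (217-fold dilution) for 16 h at 37C. CCF4-AM substrate was loaded 2 h at room temperature; 460/530 nm emission ratio scored gain-of-signal versus DMSO.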

Measured: outcome

O=c1[nH]c2ccc(Cl)cc2o1
inactive: all assays above

CC(=C(CCOC(=O)C(C)C)SSC(CCOC(=O)C(C)C)=C(C)N(C=O)Cc1cnc(C)nc1N)N(C=O)Cc1cnc(C)nc1N
inactive: all assays above

CCCCCCCCCCCCCCCCSCC(COC)COP(=O)([O-])OCC[N+](C)(C)C (stereo unspecified)
inactive: [1] | [2] | [3] | [6]

O=C(O)CNC(=O)c1ccccc1I
inactive: [1] | [2] | [4] | [5]

CC[C@H]1OC(=O)[C@H](C)[C@@H](O[C@H]2C[C@@](C)(OC)[C@@H](O)[C@H](C)O2)[C@H](C)[C@@H](O[C@@H]2O[C@H](C)C[C@H](N(C)C)[C@H]2O)[C@](C)(O)C[C@@H](C)[C@@H]2N[C@@H](COCCOC)O[C@@H]([C@H]2C)[C@]1(C)O
not listed: [3]
inactive: all other assays above

O=Cc1cccc([N+](=O)[O-])c1
not listed: [5]
inactive: all other assays above

CN(C)CCCN1c2ccccc2C(C)(C)c2ccccc21
inactive: [1] | [2] | [4]

CCOc1ccc(NC(=S)Nc2ccc(OCC)cc2)cc1
inactive: [1] | [2] | [3] | [6]

NC(=O)NC(=O)Cc1ccccc1
not listed: [5]
inactive: all other assays above

C=C[Si](OC(=C)C)(OC(=C)C)OC(=C)C
inactive: [1] | [2] | [4] | [5]

Cc1c(I)c(=O)n(-c2ccccc2)n1C
not listed: [3]
inactive: all other assays above

C=CC[N+]1([C@H]2C[C@H]3[C@@H]4CC[C@H]5C[C@H](OC(C)=O)[C@@H](N6CCCCC6)C[C@]5(C)[C@H]4CC[C@]3(C)[C@H]2OC(=O)CC)CCCCC1
not listed: [4]
inactive: all other assays above

CC12CC3CC(C)(C1)CC(N)(C3)C2
not listed: [5]
inactive: all other assays above

COC(=O)C(CN)c1c[nH]c2ccc(OC)cc12 (stereo unspecified)
not listed: [3]
inactive: all other assays above

OC[C@H]1O[C@H](O[C@H]2O[C@H](CO)[C@@H](O)[C@H](O)[C@H]2O)[C@H](O)[C@@H](O)[C@@H]1O
inactive: [1] | [2] | [4] | [5]

O=C(O)c1c(Cl)cccc1Cl
not listed: [5]
inactive: all other assays above

CCCc1nc(C(C)(C)O)c(C(=O)OCc2oc(=O)oc2C)n1Cc1ccc(-c2ccccc2-c2nn[nH]n2)cc1
inactive: [1] | [2] | [4]

ClC1=C(Cl)C1(Cl)Cl
not listed: [4]
inactive: all other assays above

CC[N+](CC)(CCNC(=O)C(=O)NCC[N+](CC)(CC)Cc1ccccc1Cl)Cc1ccccc1Cl
inactive: [1] | [2] | [3] | [6]

CC(=O)Nc1c(I)cc(I)c(C(=O)O)c1I
inactive: [1] | [2] | [4] | [6]

O=C(Cc1cccs1)N[C@@H]1C(=O)N2C(C(=O)[O-])=C(C[n+]3ccccc3)CS[C@H]12
not listed: [3]
inactive: all other assays above

CC(O)CO (stereo unspecified) (tested in a mixture with another compound)
inactive: [1] | [2] | [3] | [6]

CCC(C(=O)OCCOCCN(CC)CC)c1ccccc1 (stereo unspecified)
inactive: [1] | [2] | [4] | [6]

CN1C(=O)C[C@@H](C(=O)N[C@@H](Cc2cnc[nH]2)C(=O)N2CCC[C@H]2C(N)=O)NC1=O
not listed: [3]
inactive: all other assays above

O=C1OC(CN2CCOCC2)CN1N=Cc1ccc([N+](=O)[O-])o1 (stereo unspecified)
not listed: [3]
inactive: all other assays above

Cn1c(=O)c2c(ncn2CC(O)CO)n(C)c1=O (stereo unspecified)
not listed: [5]
inactive: all other assays above

CCc1cnc(C(=O)O)c(C(=O)O)c1
inactive: [1] | [2] | [4] | [6]

Cc1cccc(C)c1NC(=O)C1CCCCN1C (stereo unspecified)
inactive: [1] | [2] | [4] | [5]

CC=CC1=C(C(=O)O)N2C(=O)[C@@H](NC(=O)[C@H](N)c3ccc(O)cc3)[C@H]2SC1
not listed: [3]
inactive: all other assays above

COc1ccc(Br)c(C)c1
inactive: [1] | [2] | [3] | [6]
